About 83,000 compounds went through this panel and 20% of them were active in at least one assay; those are over-represented in the sample as a whole.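 Values shown are percent growth following 48 h exposure of cells in 96-well plates to a single concentration of compound; below 10 was considered active.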 Values without a mark were called inactive. Activity calls are given as the source filed them.

Among the test systems are NCI-H23 lung; NCI-H226 lung; NCI-H322M lung; HOP-62 NSCLC; NCI-H460 lung; HOP-92 NSCLC; NCI-H522 lung; A549/ATCC NSCLC; 786-0 renal; DU-145 prostate; K-562 leukemia; MALME-3M melanoma; MDA-MB-231 breast; RXF 393 renal; SF-268 CNS; SF-295 CNS; SF-539 CNS; UACC-257 melanoma; M14 melanoma.
Common to all, as to assay: NCI-60 one-dose screen, 48 h (100 = growth as untreated, 0 = no growth, -100 = all killed)
Common to all, as to settings: 10 µM unless noted

In the case of `CCOC(=O)C1C(=O)C=C(c2cnccn2)CC1c1ccc(OC)c(OC)c1` (configuration not stated), the growth was 95.6% with NCI-H23 lung; 96.1% with NCI-H226 lung; 103% in the experiment with NCI-H322M lung; 88.3% with HOP-62 NSCLC; 114% with NCI-H460 lung; 58.2% with HOP-92 NSCLC. The growth in the experiment on NCI-H522 lung was 73.3%; in the experiment with A549/ATCC NSCLC it was 86.6%; in the experiment on 786-0 renal it was 83.7%; in the experiment with DU-145 prostate, 105%; in the experiment with K-562 leukemia, 81.3%; in the experiment on MALME-3M melanoma, 100%. Moreover, the growth was 110% in the experiment with MDA-MB-231 breast; 114% with RXF 393 renal; 102% in the experiment with SF-268 CNS; 95.1% with SF-295 CNS; 95.7% in the experiment on SF-539 CNS; 81.8% with UACC-257 melanoma. The growth in the experiment with M14 melanoma is 85.5%.

For the compound `COc1ccc(Nc2ncc(Br)c(NCCCNC(=O)C3CCC3)n2)cc1`, the growth in the experiment with NCI-H23 lung is 31%; in the experiment on NCI-H226 lung, 21.8%; with NCI-H322M lung it was 43.1%; in the experiment on HOP-62 NSCLC, 10.9%; in the experiment on NCI-H460 lung, 19.4%; with HOP-92 NSCLC it was 40%. The growth in the experiment with NCI-H522 lung is 50.1%; in the experiment with A549/ATCC NSCLC, 19.8%; with 786-0 renal it was 24.3%; with DU-145 prostate, 38.9%; in the experiment with K-562 leukemia, 23%; with MALME-3M melanoma, 77.7%. Besides, the growth was -25.7% (active) with MDA-MB-231 breast; -41.2% (active) with RXF 393 renal; 23.4% with SF-268 CNS; 30.9% with SF-295 CNS; 2.94% (active) with SF-539 CNS; 74.3% with UACC-257 melanoma. Further, the growth with M14 melanoma is 55.2%.

Consider `c1ccc(-c2oc3ccccc3c2-c2ccccc2)cc1`, for which the growth in the experiment with NCI-H23 lung was 90.2%; in the experiment with NCI-H226 lung it was 88.3%; in the experiment with NCI-H322M lung, 95.8%; in the experiment with HOP-62 NSCLC, 105%; in the experiment on NCI-H460 lung, 99.8%; with HOP-92 NSCLC it was 89.5%. Moreover, the growth in the experiment with NCI-H522 lung was 83%; with A549/ATCC NSCLC, 97.2%; in the experiment on 786-0 renal, 98.8%; with DU-145 prostate, 115%; with K-562 leukemia, 67.7%; in the experiment with MALME-3M melanoma, 110%. The growth with MDA-MB-231 breast was 100%; in the experiment on RXF 393 renal, 99.1%; in the experiment on SF-268 CNS, 109%; in the experiment with SF-295 CNS, 104%; in the experiment on SF-539 CNS, 98.5%; in the experiment on UACC-257 melanoma, 111%. Besides, in the experiment with M14 melanoma, the growth is 102%.

Take `Cc1cnc(Nc2ccc(N3CCN(C)CC3)cc2)nc1Nc1ccc(Cl)c(NS(=O)(=O)C(C)(C)C)c1`: the growth is 18.9% in the experiment with NCI-H23 lung; 7.11% (active) in the experiment with NCI-H226 lung; 37.2% with NCI-H322M lung; 14.1% in the experiment on HOP-62 NSCLC; 20.5% in the experiment with NCI-H460 lung; -27.8% (active) in the experiment with HOP-92 NSCLC. Moreover, the growth in the experiment with NCI-H522 lung is -28.8% (active); with A549/ATCC NSCLC it was -26.1% (active); with 786-0 renal it was -30.4% (active); in the experiment with DU-145 prostate, 13.4%; in the experiment on K-562 leukemia, 7.56% (active); in the experiment with MALME-3M melanoma, 19.3%. In addition, the growth in the experiment on MDA-MB-231 breast is 4.33% (active); in the experiment with RXF 393 renal, -78.2% (active); in the experiment with SF-268 CNS it was 15.7%; in the experiment with SF-295 CNS, 26.1%; with SF-539 CNS, -36.4% (active); in the experiment with UACC-257 melanoma, 5.3% (active). Further, in the experiment with M14 melanoma, the growth is 8.84% (active).

With `Cc1nc(Nc2ccccn2)sc1C(=O)/C=C/c1ccc(Br)cc1`, the growth was 88.3% in the experiment with NCI-H23 lung; 85.6% in the experiment on NCI-H226 lung; 80% with NCI-H322M lung; 63.4% with HOP-62 NSCLC; 92% with NCI-H460 lung; 96.3% in the experiment on HOP-92 NSCLC. Besides, the growth in the experiment on NCI-H522 lung is 61.5%; with A549/ATCC NSCLC, 86.2%; in the experiment on 786-0 renal, 96.9%; in the experiment on DU-145 prostate, 66.7%; in the experiment with K-562 leukemia, 13.3%; in the experiment on MALME-3M melanoma, 77.1%. Further, the growth with MDA-MB-231 breast was 71.1%; in the experiment on RXF 393 renal, 78.4%; in the experiment with SF-268 CNS, 78.8%; with SF-295 CNS, 72.8%; in the experiment with SF-539 CNS, 84.7%; in the experiment on UACC-257 melanoma it was 95.7%. The growth in the experiment with M14 melanoma is 80.7%.

Turning to `C=C1C(=O)O[C@H]2[C@H]1CC/C(COC(=O)/C=C/C(=O)NCc1ccc(Cn3c(=O)sn(-c4ccccc4)c3=O)cc1)=C\CC[C@@]1(C)O[C@@H]21`, the growth is 49.7% in the experiment with NCI-H23 lung; 14.5% with NCI-H226 lung; 89.9% with NCI-H322M lung; 85.5% with HOP-62 NSCLC; 91.9% in the experiment on NCI-H460 lung; -53.7% (active) in the experiment with HOP-92 NSCLC. The growth in the experiment on NCI-H522 lung is -80.1% (active); in the experiment on A549/ATCC NSCLC, 80.2%; with 786-0 renal, -19.1% (active); in the experiment with DU-145 prostate, 8.63% (active); in the experiment on K-562 leukemia, -0.361% (active); in the experiment with MALME-3M melanoma, -57.8% (active). The growth with MDA-MB-231 breast is -39.9% (active); with RXF 393 renal, -86.6% (active); in the experiment on SF-268 CNS it was -6.21% (active); in the experiment on SF-295 CNS, 100%; in the experiment on SF-539 CNS, -39.1% (active); in the experiment with UACC-257 melanoma, -11.4% (active). Also, in the experiment with M14 melanoma, the growth is -36% (active).

In the case of `N#Cc1c(N)n2c(nc1=Nc1ccc([N+](=O)[O-])cc1)sc1cc(Cl)ccc12`, the growth was 79% with NCI-H23 lung; 88.4% in the experiment on NCI-H226 lung; 96% in the experiment with NCI-H322M lung; 102% in the experiment on HOP-62 NSCLC; 86.9% with NCI-H460 lung; 57.6% with HOP-92 NSCLC. Moreover, the growth is 77% in the experiment with NCI-H522 lung; 106% in the experiment on A549/ATCC NSCLC; 109% in the experiment on 786-0 renal; 107% in the experiment on DU-145 prostate; 74.4% in the experiment with K-562 leukemia; 90.6% in the experiment on MALME-3M melanoma. In addition, the growth with MDA-MB-231 breast was 74.5%; with RXF 393 renal, 114%; in the experiment with SF-268 CNS, 95.4%; in the experiment on SF-295 CNS it was -4.01% (active); in the experiment on SF-539 CNS, 107%; in the experiment on UACC-257 melanoma, 109%. Moreover, in the experiment with M14 melanoma, the growth is 105%.

As to `C=C1c2c(C)nn(-c3ccc(S(N)(=O)=O)cc3)c2N(C)C23CC1C1(C)c4c(C)nn(-c5ccc(S(N)(=O)=O)cc5)c4N(C)C(C)(CC12)C3` (configuration not stated), the growth was 51.4% with NCI-H23 lung; 40.7% with NCI-H226 lung; 75.7% with NCI-H322M lung; 48.2% in the experiment on HOP-62 NSCLC; 12.4% with NCI-H460 lung; 50.1% with HOP-92 NSCLC. In addition, the growth in the experiment with NCI-H522 lung was 44%; in the experiment on A549/ATCC NSCLC it was 17.6%; in the experiment on 786-0 renal it was 41.9%; in the experiment on DU-145 prostate it was 43.6%; in the experiment with K-562 leukemia, 29.9%; with MALME-3M melanoma, 61.6%. Moreover, the growth in the experiment on MDA-MB-231 breast is 39.6%; with RXF 393 renal, 33.3%; in the experiment on SF-268 CNS it was 42.2%; with SF-295 CNS, 30.1%; with SF-539 CNS, 57.1%; in the experiment on UACC-257 melanoma, 49%. Besides, the growth with M14 melanoma is 20.6%.

The values are drawn from PubChem BioAssay (NCI).
